Among the data in PubChem BioAssay are z-score and composite z-score values, retold here.

The nature of experiment [1]: compound effects on lung adenocarcinoma cell viability – A549, calcein-AM fluorescence, 48 h, basal, profiling panel (AID 1162). Further: test concentration not given here. The settings on record: higher = more signal.
Experiment [2] is described as follows: compound effects on differentiated 3T3-L1 adipocyte viability – cell-based, 3T3-L1 adipocytes, calcein-AM fluorescence, 48 h, basal, profiling panel (AID 1163). Further: test concentration not given here. The settings on record: 3T3-L1 adipocytes viability, higher = more signal.
Experiment [3] can be described thus: compound effects on hepatocellular carcinoma cell viability – HepG2, calcein-AM fluorescence, 48 h, basal, profiling panel (AID 1164). Further: test concentration not given here. To be noted: higher = more signal.
Experiment [4] in a line: compound effects on multiple myeloma cell viability – MM1S, calcein-AM fluorescence, 48 h, basal, profiling panel (AID 1165).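 Further: viability of MM1S multiple myeloma cells under basal unstimulated conditions; test concentration not given here.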 The settings on record: higher = more signal.
The nature of experiment [5]: calcein-AM signal in unstimulated myeloma cells – cell-based, calcein-AM fluorescence, 48 h, PK04 Diversity Set, profiling panel (AID 1166).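 Further: cells grown under basal conditions without added stimulus; test concentration not given here.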 The settings on record: RPMI8226 myeloma viability, higher = more signal.
A short description of experiment [6]: JC-1 mitochondrial signal, unstimulated HepG2 cells – cell-based, JC-1 fluorescence, 24 h, 100 nL compound, profiling panel (AID 1167). Further: test concentration not given here. The settings on record: HepG2 mitochondrial potential, higher = more signal.
Experiment [7] in a line: JC-1 mitochondrial signal, unstimulated adipocytes – cell-based, JC-1 fluorescence, 3T3-L1 adipocytes, 24 h, 100 nL compound, profiling panel (AID 1168). Further: test concentration not given here. The settings on record: JC-1 mitochondrial fluorescence, higher = more signal, called active from +8 up or from −8 down.
Experiment [8] is described as follows: JC-1 mitochondrial signal, unstimulated myeloma cells – cell-based, JC-1 fluorescence, RPMI8226, 24 h, 100 nL compound, profiling panel (AID 1169). Further: test concentration not given here. The settings on record: JC-1 mitochondrial potential fluorescence, higher = more signal.
A short description of experiment [9]: JC-1 mitochondrial signal, unstimulated MM1S myeloma – cell-based, JC-1 fluorescence, 24 h, 100 nL compound, profiling panel (AID 1170). Further: test concentration not given here. To be noted: MM1S mitochondrial potential, higher = more signal.
Experiment [10] is described as follows: resazurin metabolic signal in A549 cells – cell-based, resazurin fluorescence, 24 h, PK04 Diversity Set, profiling panel (AID 1171). Further: test concentration not given here. The settings on record: A549 viability, higher = more signal, called active from +8 up or from −8 down.
The nature of experiment [11]: resazurin metabolic signal in HepG2 cells – cell-based, resazurin fluorescence, 24 h, PK04 Diversity Set, profiling panel (AID 1172). Further: test concentration not given here. The settings on record: HepG2 viability, higher = more signal.
The nature of experiment [12]: budding yeast growth changes without added modifier – OD600, strain BY4716, 24 h, basal condition, primary screen (AID 1173). The settings on record: S. cerevisiae BY4716 growth, OD600, 24 h; higher = more signal, called active from +8 up or from −8 down.
Experiment [13] can be described thus: viability profiling in MM1S myeloma cells – cell-based, resazurin fluorescence, basal, 24 h, PK04 Diversity Set, profiling panel (AID 1174). Further: test concentration not given here. To be noted: higher = more signal, called active from +8 up or from −8 down. On the technique in general: The colour change of resazurin is a common sign of viable cells or microbes.
For experiment [14], the target named is Dihydroorotate dehydrogenase (quinone), mitochondrial (Plasmodium falciparum (isolate 3D7)) (UniProt Q08210). Nature of the experiment: inhibition of P. falciparum DHODH – biochemical, C-terminal His tag, absorbance 600 nm, primary screen (AID 1175).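 Further: recombinant parasite enzyme with a five histidine tag at its C terminus; test concentration not given here.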 To be noted: PfDHODH enzyme, DCIP absorbance 600 nm; higher = more signal, called active from +8 up or from −8 down.
Sequence of Dihydroorotate dehydrogenase (quinone), mitochondrial (Plasmodium falciparum (isolate 3D7)) (Q08210 whole entry, looked up): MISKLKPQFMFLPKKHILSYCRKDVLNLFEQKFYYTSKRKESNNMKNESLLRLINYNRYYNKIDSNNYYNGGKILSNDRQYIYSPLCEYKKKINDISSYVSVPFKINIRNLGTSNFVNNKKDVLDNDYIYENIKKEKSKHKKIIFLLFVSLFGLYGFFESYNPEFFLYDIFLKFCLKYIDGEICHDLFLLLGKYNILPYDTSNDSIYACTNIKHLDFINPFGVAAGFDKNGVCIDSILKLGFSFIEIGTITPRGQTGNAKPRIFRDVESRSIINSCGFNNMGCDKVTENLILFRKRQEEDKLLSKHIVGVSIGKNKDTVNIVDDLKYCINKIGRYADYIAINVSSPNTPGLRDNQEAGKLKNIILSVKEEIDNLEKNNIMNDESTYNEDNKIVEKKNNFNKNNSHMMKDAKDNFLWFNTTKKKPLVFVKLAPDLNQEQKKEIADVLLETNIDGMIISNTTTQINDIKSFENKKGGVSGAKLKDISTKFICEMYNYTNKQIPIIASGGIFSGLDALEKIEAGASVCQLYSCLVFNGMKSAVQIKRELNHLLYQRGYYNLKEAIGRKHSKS

The nature of experiment [15]: inhibition of PAO1 biofilm formation – strain PAO1, LB-PBS medium, absorbance 600 nm, primary screen (AID 1176). Further: test concentration not given here. To be noted: P. aeruginosa PAO1 growth/biofilm, A600, 12 h; higher = more signal.
Experiment [16] can be described thus: growth modulation of vineyard yeast isolate – strain RM11-1a, OD600, basal, 24 h, primary screen (AID 1177).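 Further: cultures grown under basal conditions with no added stressor; test concentration not given here.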 The settings on record: S. cerevisiae RM11-1a growth, OD600, 24 h; higher = more signal, called active from +8 up or from −8 down.
Experiment [17] can be described thus: growth of efflux-deficient E. coli DRC39 – strain DRC39, OD650, 24 h, E. coli filamentation inducers, primary screen (AID 1178).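 Further: growth measured as culture turbidity by optical density at 650 nm; test concentration not given here.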 The settings on record: E. coli DRC39 acrAB, higher = more signal, called active from +8 up or from −8 down.
The nature of experiment [18]: growth of efflux-deficient E. coli DRC39 – strain DRC39, OD650, 48 h, E. coli filamentation inducers, primary screen (AID 1179).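 Further: screen aims at cell division blockers that make cells filament.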 The settings on record: E. coli DRC39 delta-acrAB growth, higher = more signal, called active from +8 up or from −8 down.
A short description of experiment [19]: viability profiling in RPMI8226 myeloma cells – cell-based, resazurin fluorescence, basal, 24 h, PK04 Diversity Set, profiling panel (AID 1180).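 Further: RPMI8826 multiple myeloma cell line at 5000 cells per well; test concentration not given here.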 The settings on record: higher = more signal.
Experiment [20] addresses E3 ubiquitin-protein ligase XIAP (Homo sapiens) (UniProt P98170). Nature of the experiment: small molecules binding XIAP protein – biophysical, small-molecule microarray, fluorescence 635 nm, primary screen (AID 1181).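 Further: score merges 667 nm emission and signal to noise over triplicate slides.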 The settings on record: higher = more signal.

Calls of active or inactive are those of the source. Unless noted, how the calls were made is not given here.

Sequence of E3 ubiquitin-protein ligase XIAP (Homo sapiens) (P98170 whole entry, looked up): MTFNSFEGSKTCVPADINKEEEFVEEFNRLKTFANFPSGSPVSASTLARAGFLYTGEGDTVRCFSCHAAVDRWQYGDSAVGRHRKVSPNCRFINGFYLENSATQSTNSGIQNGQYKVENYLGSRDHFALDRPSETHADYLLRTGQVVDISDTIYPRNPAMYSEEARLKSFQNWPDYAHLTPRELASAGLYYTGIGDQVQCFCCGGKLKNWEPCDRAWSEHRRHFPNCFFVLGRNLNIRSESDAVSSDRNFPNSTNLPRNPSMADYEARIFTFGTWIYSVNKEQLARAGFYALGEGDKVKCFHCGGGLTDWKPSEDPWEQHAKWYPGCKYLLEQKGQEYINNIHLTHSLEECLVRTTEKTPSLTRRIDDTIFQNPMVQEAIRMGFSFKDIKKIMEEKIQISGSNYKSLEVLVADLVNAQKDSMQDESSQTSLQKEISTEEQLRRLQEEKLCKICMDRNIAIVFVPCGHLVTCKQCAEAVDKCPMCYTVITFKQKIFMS

`CC(C)(C)N1C(=O)[C@H]2[C@H]3[C@H](O)[C@H](O)CC(=NOC[C@@H](O)COCc4ccco4)[C@H]3CC[C@H]2C1=O`: the z-score in experiment [1] was -0.0309; in experiment [2], 0.676; in experiment [3], 0.082; in experiment [4], 0.406; in [5] it was -0.139; in experiment [6], -0.368. Further, the z-score in experiment [7] is 0.856 (inactive); in experiment [8], -0.631; in experiment [9] it was -0.914; in experiment [10], -0.679 (inactive); in [11], -0.488; in [12], 0.262 (inactive). For the same compound, the z-score in [13] is -0.622 (inactive); in experiment [15], -0.0606 (inactive); in [16] it was 0.0001 (inactive); in experiment [17] it was -0.0207 (inactive); in [18] it was -0.149 (inactive); in [19] it was -0.583. In addition, the composite z-score is 0.748 (inactive) in experiment [14] and -0.334 in experiment [20].

Take `CCOC(=O)CCN1C(=O)[C@H]2[C@H]3[C@H](O)[C@H](O)CC(=NOCC=C(C)CCC=C(C)C)[C@H]3CC[C@H]2C1=O`: the z-score is 0.844 in experiment [1]; -1.23 in experiment [2]; 0.536 in [3]; 0.345 in [4]; 0.15 in experiment [5]; 0.572 in experiment [6]. Also, the z-score is 0.408 (inactive) in experiment [7]; 0.523 in experiment [8]; -1.44 in experiment [9]; -1.1 (inactive) in [10]; -0.51 in experiment [11]; 0.398 (inactive) in [12]. For the same compound, the z-score in experiment [13] is -0.524 (inactive); in experiment [15], 0.128 (inactive); in experiment [16] it was 0.0725 (inactive); in [17], 0.614 (inactive); in experiment [18] it was 0.846 (inactive); in [19], -0.764. Moreover, the composite z-score in experiment [14] was -0.0222 (inactive); in experiment [20], 0.0223.

For the compound `CCOC(=O)[C@H](CC(C)C)NC(=O)CCC1CC(OC(=O)NCc2ccc3c(c2)OCO3)CC2(CCCC(COC(=O)NCCC(C)C)O2)O1` (stereo not given in full), the z-score in experiment [1] is 0.0634; in [2], -0.0921; in experiment [3], -0.231; in experiment [4], 0.473; in experiment [5], 0.403; in experiment [6] it was 0.449. The z-score in experiment [7] was 0.135 (inactive); in experiment [8], -0.938; in [9], -0.155; in experiment [10], 0.704 (inactive); in [11] it was 0.54; in experiment [12], -0.214 (inactive). In addition, the z-score in [13] was 1.03 (inactive); in [15], 0.462 (inactive); in [16], 0.175 (inactive); in experiment [17] it was 1 (inactive); in experiment [18] it was -0.0965 (inactive); in experiment [19] it was 0.497. Moreover, the composite z-score was 0.126 (inactive) in experiment [14] and 0.0065 in experiment [20].

Consider `C#CCCCON=C1C[C@@H](O)[C@@H](O)[C@@H]2[C@@H]3C(=O)N(C[C@@H]4CCCO4)C(=O)[C@@H]3CC[C@@H]12`, for which the z-score in experiment [1] is 0.137; in [2], 1.22; in [3], -0.396; in [4], 0.476; in experiment [5], -0.0761; in experiment [6] it was -0.444. Further, the z-score is 0.27 (inactive) in [7]; -0.193 in experiment [8]; -0.485 in [9]; 0.0354 (inactive) in [10]; 0.475 in [11]; 0.43 (inactive) in experiment [12]. The z-score in experiment [13] was 0.0893 (inactive); in [15], 0.14 (inactive); in experiment [16], -0.399 (inactive); in experiment [17] it was 0.534 (inactive); in experiment [18], 0.802 (inactive); in [19], 0.199. In addition, the composite z-score in experiment [14] was -0.85 (inactive); in experiment [20], -0.0303.
